“And” between values parts separate entries of the source, which are not always exact repeats. Equal values may be shown once. Records with an inconclusive call do not appear. Where a call stands in place of a potency, no number is given. The source made the active and inactive calls. Calls follow the shape of the dose curve; as a rule, active = well fitted cell-killing curve with a large enough effect in the repeat runs; inconclusive = weak or mixed curves, or effect the other way; inactive = flat fitted curve, though single readings scatter.
Potency is read from the fitted curve at half-maximal effect.

This assay in a line: qHTS assay to identify small molecule agonists of the constitutive androstane receptor (CAR) signaling pathway - cell viability counter screen (AID 1224836). Also: nearly all actives have a fitted effect of over 45% in size. To be noted: HepG2-CYP2B6-hCAR viability, CellTiter-Fluor, 23 h, PK11195 added to every well; series mostly up to 92.4 µM. The text has this:
U.S. Tox21 Program National Center for Advancing Translational Sciences [NCATS] NIH Chemical Genomics Center [NCGC] U.S. Environmental Protection Agency [EPA] National Institutes of Environmental Health Sciences [NIEHS] National Toxicology Program [NTP] U.S. Food and Drug Administration [FDA] Tox21 Assay Overview: The constitutive androstane receptor (CAR) is a nuclear receptor which regulates multiple drug metabolizing enzymes (DMEs) and transporters. Activating CAR will generally increase the transcription and subsequent translation of CYP2B6 and CYP3A4. These two DMEs represent about 50% of the drug metabolizing potential in the body. […] Recently, there have also been studies performed indicating CARs role in energy metabolism and cancer therapy. Therefore, inducing CARs activity could have a potential effect on diabetes and cancer. Identifying environmental toxins and compounds which modulate CAR, through the use of the Tox21 10K compound collection, will be an important step in determining the toxicity and potential therapeutic effects these factors will have on the human body. To differentiate true CAR agonists from cytotoxic substances, the assay is multiplexed with a cell viability assay.
Tox21 Assay Protocol Summary: A double-stable (hCAR and CYP2B6-2.2kb) transfected cell line, derived from human hepatoma (HepG2) cells, was utilized for the duration of the quantitative high-throughput screens. The HepG2-CYP2B6-hCAR cells were dispensed at 2500 cells/4 uL/well in 1536-well white solid bottom plates using a Multidrop Combi. After the assay plates were incubated at 37 C/5% CO2 for 4 hrs, 23 nL of compounds at 15 concentrations (from 5-48 columns) or positive control (from 1 to 4 columns) were transferred to the assay plates using a Pintool station. One uL of PK11195 (final concentration = 0.75 uM) was added, using a Flying Reagent Dispenser, inside each well. After a 23 hr incubation period at 37 C/5% CO2, 1 uL of CellTiter-Fluor reagent was added into each well of the assay plates using a Flying Reagent Dispenser. The fluorescence intensity in the plates was then measured using a ViewLux plate reader.
(qHTS replaces the single test concentration by a dilution series.)
Regarding `NCCO`, the Potency result is “inactive”.
Take `C#CC(C)(CC)OC(=O)c1ccccc1C(=O)O` (stereo not given): the Potency result was “inactive”.
As to `Cc1cccc([N+](=O)[O-])c1C(=O)O`, the Potency result was “inactive”.
Regarding `CC1COc2c(N3CCN(C)CC3)c(F)cc3c(=O)c(C(=O)O)cn1c23` (stereo not given), the Potency entry is “inactive”.
With `COC(=O)/C=C/c1ccccc1` the entry was “inactive”.
Next, `CC(=O)N[C@@H](CS)C(=O)O`: “inactive”; `CC1=C(C=O)C(C)(C)CC=C1`: “inactive”; `Cc1cccc2n[nH]nc12`: “inactive”.
Next, `Cc1scc2c1N(C(=O)CN1CCN(C)CC1)c1ccccc1NC2=O`: “inactive”.
For `CC(=O)Nc1ccc(C(=O)CCl)cc1`, the Potency result is “inactive”.
Turning to `O=C(O)c1cn(-c2ccc(F)cc2)c2cc(N3CCNCC3)c(F)cc2c1=O`, the Potency result was “inactive”.
For `CCCCCCCCCCCCCC[P+](CCCC)(CCCC)CCCC`, the Potency is 19.2 µM (active) and 24.3 µM (active).
For `c1cc(C(c2ccc(OCC3CO3)cc2)C(c2ccc(OCC3CO3)cc2)c2ccc(OCC3CO3)cc2)ccc1OCC1CO1` (stereo not given), the Potency entry is “inactive”.
With `CCOc1ccccc1C(N)=O` the entry was “inactive”; with `O=C1NCC2(CCN(CCc3ccccc3)CC2)O1`, “inactive”; with `C=C(C)C(=O)O`, “inactive”.
For `COC(=O)c1cccc(C(=O)OC)c1`, the Potency result was “inactive”.
Consider `O=S(=O)(O)c1ccc2nc(-c3ccccc3)[nH]c2c1`, for which the Potency result is “inactive”.
As to `COc1nc(C)nc(Cl)c1NC1=NCCN1`, the Potency entry was “inactive”.
Take `CC(=O)CC(C)=O`: the Potency result is “inactive”.
With `O=c1n(CC2CO2)c(=O)n(CC2CO2)c(=O)n1CC1CO1` (stereo not given), the Potency is 54.2 µM (active) and 61.1 µM (active).
Turning to `CCC[C@H](N[C@@H](C)C(=O)N1[C@H](C(=O)O)C[C@@H]2CCCC[C@@H]21)C(=O)OCC`, the Potency entry is “inactive”.
For the molecule `CCc1cc(C(C)(C)C)c(O)c(C(C)(C)C)c1`, the Potency result was “inactive”.
As to `CC[C@H]1CN2CCc3cc(OC)c(OC)cc3[C@@H]2C[C@@H]1C[C@H]1NCCc2cc(OC)c(OC)cc21`, the Potency was 24.4 nM (active) and 150 nM (active).
As for `c1ccc2c(c1)-c1cccc3c1c-2cc1ccccc13`, the Potency entry is “inactive”.
`Cc1cc(C2(c3cc(C)c(O)cc3C)OS(=O)(=O)c3ccccc32)c(C)cc1O`: the Potency was 24.3 µM (active) and 27.3 µM (active).
Consider `CNC1(C)C2CCC(C2)C1(C)C` (stereo not given), for which the Potency result was “inactive”.
With `CN1C(=O)c2ccc([N+](=O)[O-])cc2C1=O` the entry was “inactive”; with `CC(C)(C)NCC(O)c1cc(O)cc(O)c1` (stereo not given), “inactive”; with `CC(C)(C)c1ccccc1`, “inactive”.
For the molecule `C[N+]1([O-])CCOCC1`, the Potency result was “inactive”.
For the molecule `COc1ccc(CCN2CCC(Nc3nc4ccccc4n3Cc3ccc(F)cc3)CC2)cc1`, the Potency is 17.6 µM (active) and 29.8 µM (active).
Take `c1ccc2n[nH]nc2c1`: the Potency result is “inactive”.
With `Nc1cc(S(=O)(=O)O)cc2cc(S(=O)(=O)O)cc(O)c12` the entry was “inactive”; with `NNCCc1ccccc1`, “inactive”; with `CC(=O)OCCOCCOCCOC(C)=O`, “inactive”.
Take `C=C(C)C1CC=C(C)C(OC(C)=O)C1` (stereo not given): the Potency result was “inactive”.
On to `C=CS(=O)(=O)O`, for which the Potency result was “inactive”.
`CC(C)C(=O)c1c(C(C)C)nn2ccccc12`: the Potency entry was “inactive”.
With `NC(N)=NC(=O)Cc1c(Cl)cccc1Cl` the entry was “inactive”.
